From PubChem BioAssay (EPA / NIEHS) come the findings set out here.

Records with an inconclusive call do not appear. Calls of active or inactive are those of the source. The calls were made as follows, unless noted: active = hit-call score of the fitted dose curve at least 0.9, where 1 is the maximum; inactive = score below 0.9.

As a reminder, the AC50 is the concentration at which the activity in the assay is half-maximal.

Assay [1] can be described thus: ATG_NFI_CIS: Attagene CIS-FACTORIAL HepG2 Assay for human Nuclear Factor I (NFI) (AID 2282989). Conditions: HepG2 cis-regulatory reporter, NFI response element transcription; actives raise or lower the signal. A digest of the protocol:
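Read-out: reporter mRNA via RT-PCR plus capillary electrophoresis with fluorescence detection. Transiently transfected HepG2 (endogenous TF activity on cis promoters), 24 h compound exposure; gain or loss of signal fitted against DMSO.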

The target in assay [2] is Myc proto-oncogene protein (Homo sapiens) (UniProt P01106). Kind of assay: ATG_Myc_CIS: Attagene CIS-FACTORIAL HepG2 Assay for human Myelocytomatosis (Myc) Proto-Oncogene Transcription Factor (AID 2282990). Conditions: HepG2, Attagene cis-reporter transcription factor activity; actives raise or lower the signal. A digest of the protocol:
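Cells of the HepG2 human liver line bear multiple cis-driven reporter transcription units. Reporter mRNA after 24 h exposure is reverse-transcribed, amplified, labelled and resolved by capillary electrophoresis, with gain- or loss-of-signal fitting relative to DMSO.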

Assay [3] in a line: ATG_NRF2_ARE_CIS: Attagene CIS-FACTORIAL HepG2 Assay for human Nuclear Factor Erythroid 2 Related Factor 2 (NFR2) response to Antioxidant Response Elements (ARE) (AID 2282992).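 As to AC50: reporter mRNA level measured by RT-PCR and capillary electrophoresis fluorescence.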 The settings on record: HepG2 Attagene ARE/NRF2 reporter, transcription factor activity; actives raise or lower the signal. A digest of the protocol:
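Multiplexed reporter mRNA profiling in HepG2 after a 24 h chemical exposure. Curves fitted in both directions relative to DMSO negative control.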

Assay [4] is described as follows: ATG_Oct_MLP_CIS: Attagene CIS-FACTORIAL HepG2 Assay for human Octamer-Binding Transcription Factor (Oct) (AID 2282993). Conditions: HepG2 Attagene cis-factorial Oct reporter, mRNA; actives raise or lower the signal. A digest of the protocol:
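Read-out: reporter mRNA via RT-PCR plus capillary electrophoresis of 6-FAM-labelled fragments. Transiently transfected HepG2, 24 h exposure, endogenous TF activity on cis elements. Gain or loss of signal fitted relative to DMSO.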

Assay [5] concerns the target Cellular tumor antigen p53 (Homo sapiens) (UniProt P04637). As to the kind of experiment: ATG_p53_CIS: Attagene CIS-FACTORIAL HepG2 Assay for human p53 Transcription Factor (AID 2282994). Conditions: HepG2 p53 cis-element reporter, Attagene mRNA; actives raise or lower the signal. The procedure, abridged: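 Multiplexed reporter mRNA assay in human HepG2 liver cells; cis-regulated units report endogenous factor activity. Values come from bidirectional curve fitting against DMSO negative control after 24 h treatment.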

Assay [6] can be described thus: BSK_3C_TissueFactor: BioMAP Diversity Plus: 3C Assay for Tissue Factor Biomarker Activity (AID 2282997). Conditions: BioMAP 3C HUVEC, tissue factor biomarker readout; actives raise or lower the signal. The procedure, abridged:
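Values derive from bidirectional curve fitting against DMSO of Tissue Factor ELISA signals, taken 24 h after dosing primary human umbilical vein endothelial cells.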

Assay [7] can be described thus: BSK_3C_uPAR: BioMAP Diversity Plus: 3C Assay for Urokinase-type plasminogen activator receptor (uPAR) Biomarker Activity (AID 2282998). The settings on record: BioMAP 3C HUVEC, uPAR biomarker ELISA; actives raise or lower the signal. A digest of the protocol: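 HUVEC primary cells; 24 h post-dose; uPAR by ELISA; gain or loss of signal fitted bidirectionally vs DMSO baseline.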
(In general: In an ELISA, binding on a coated surface is turned into a signal by an enzyme label.)

Assay [8] can be described thus: BSK_3C_VCAM1: BioMAP Diversity Plus: 3C Assay for Vascular cell adhesion molecule 1 (VCAM1) Biomarker Activity (AID 2282999). Conditions: BioMAP 3C HUVEC, VCAM1 ELISA, cytokine-stimulated; actives raise or lower the signal. The procedure, abridged: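 Endothelial cells from human umbilical vein are treated with test chemical. At 24 h, VCAM-1 is measured by ELISA, and responses in either direction are fitted relative to DMSO.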

The nature of assay [9]: BSK_4H_Eotaxin3: BioMAP Diversity Plus: 4H Assay for Eotaxin 3 Biomarker Activity (AID 2283000).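 Also: CCL26 protein level quantified by ELISA in parallel with SRB cytotoxicity check.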 Conditions: primary human endothelial cells (HUVEC); actives raise or lower the signal. A digest of the protocol: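 Endothelial primary cells (human umbilical vein) exposed to compound for 24 h. ELISA detection of Eotaxin-3.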
The target of assay [10] is human Peroxisome Proliferator-activated Receptor alpha (PPARa), PPARA (gene 5465) (UniProt Q07869). As to the kind of experiment: ATG_PPARa_TRANS: Attagene TRANS-FACTORIAL HepG2 Assay for human Peroxisome Proliferator-activated Receptor alpha (PPARa) (AID 2283001; active = hit-call score of the fitted dose curve at least 0.9, where 1 is the maximum). The procedure, abridged: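 Read-out is fluorescence of reporter cDNA fragments resolved by capillary electrophoresis after RT-PCR. Human HepG2 liver cells carried transfected PPARa-Gal4 chimera and GAL4-UAS reporter units, treated 24 h; activity scored as increase over DMSO.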

In assay [11] the target is human Peroxisome Proliferator-activated Receptor delta (PPARd), PPARD (gene 5467) (UniProt Q03181). As to the kind of experiment: ATG_PPARd_TRANS: Attagene TRANS-FACTORIAL HepG2 Assay for human Peroxisome Proliferator-activated Receptor delta (PPARd) (AID 2283002; active = hit-call score of the fitted dose curve at least 0.9, where 1 is the maximum). The procedure, abridged: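 Cell-based TRANS reporter: HepG2, transient MRTU transfection, 24 h exposure. Readout = reporter mRNA (RT-PCR/CE, 6-FAM). Gain-of-signal fit vs DMSO control.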

Read-out in assay [12]: Intercellular Adhesion Molecule 1 (ICAM1), ICAM1 (gene 3383)
As to the kind of experiment: BSK_3C_ICAM1: BioMAP Diversity Plus: 3C Assay for Intercellular Adhesion Molecule 1 (ICAM1) Biomarker Activity (AID 2283003). Conditions: primary human endothelial cells (HUVEC); actives raise or lower the signal. The procedure, abridged:
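ICAM-1 levels measured by ELISA after HUVEC cultures in the 3C system had been dosed for 24 h. Gain or loss of signal relative to DMSO was fitted in both directions.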

Assay [13] in a line: BSK_3C_Proliferation: Cell Proliferation Assessment in the BioMAP Diversity Plus: 3C Assay (AID 2283006). The settings on record: primary human endothelial cells (HUVEC). A digest of the protocol:
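Read-out is total protein by SRB absorbance at 560 nm, taken as a proxy for relative cell number. Primary human umbilical vein endothelium cultured below confluence was dosed for 48 h, TCA-fixed and SRB-stained; curves were fitted bidirectionally versus DMSO.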

Assay [14] deals with Nuclear receptor subfamily 1 group I member 2 (Homo sapiens) (UniProt O75469). As to the kind of experiment: ATG_PXR_TRANS: Attagene TRANS-FACTORIAL HepG2 Assay for human Pregnane X Receptor (PXR) (AID 2283008; active = hit-call score of the fitted dose curve at least 0.9, where 1 is the maximum). A digest of the protocol:
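Measures mRNA induction of a GAL4-UAS-driven reporter in human HepG2 cells transiently expressing PXR fused to Gal4, following 24 h treatment. DMSO served as negative control and baseline.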

A short description of assay [15]: ATG_NF_kB_CIS: Attagene CIS-FACTORIAL HepG2 Assay for human Nuclear Factor Kappa B (NF-kB) (AID 2282991). Conditions: HepG2 Attagene cis-factorial NF-kB reporter mRNA; actives raise or lower the signal. The procedure, abridged: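 Multiplexed cis-reporter assay in transiently transfected HepG2. 24 h treatment; RNA isolated, RT-PCR, labelled fragments resolved by CE. DMSO baseline.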

The target in assay [16] is human Retinoic Acid Receptor beta (RARb), RARB (gene 5915) (UniProt P10826). As to the kind of experiment: ATG_RARb_TRANS: Attagene TRANS-FACTORIAL HepG2 Assay for human Retinoic Acid Receptor beta (AID 2283004; active = hit-call score of the fitted dose curve at least 0.9, where 1 is the maximum). The procedure, abridged:
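HepG2, transient MRTU transfection, NR–Gal4 chimera, 24 h treatment; RT-PCR plus CE fluorescence detection of reporter mRNA; gain of signal vs DMSO.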

Assay [17] addresses Peroxisome proliferator-activated receptor gamma (Homo sapiens) (UniProt P37231). As to the kind of experiment: ATG_PPARg_TRANS: Attagene TRANS-FACTORIAL HepG2 Assay for human Peroxisome Proliferator-activated Receptor-gamma (PPARg) (AID 2283007; active = hit-call score of the fitted dose curve at least 0.9, where 1 is the maximum). The procedure, abridged: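 Human hepatoma HepG2, transient MRTU transfection, 24 h treatment. mRNA reporter signal by RT-PCR plus capillary electrophoresis, fluorescence detection; fitted for increase over DMSO negative control.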

Assay [18] addresses Retinoic acid receptor alpha (Homo sapiens) (UniProt P10276). As to the kind of experiment: ATG_RARa_TRANS: Attagene TRANS-FACTORIAL HepG2 Assay for human Retinoic Acid Receptor alpha (RARa) (AID 2283005; active = hit-call score of the fitted dose curve at least 0.9, where 1 is the maximum). A digest of the protocol:
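Reporter transcripts, measured by RT-PCR with fluorescent labeling and capillary electrophoresis after 24 h dosing, reflect activity of an exogenous human RARa–GAL4 fusion in transiently transfected HepG2. Fitted for increase relative to DMSO.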

Assay [19] has as its target human Retinoic Acid Receptor gamma (RARg), RARG (gene 5916) (UniProt P13631). Kind of assay: ATG_RARg_TRANS: Attagene TRANS-FACTORIAL HepG2 Assay for human Retinoic Acid Receptor gamma (RARg) (AID 2283009; active = hit-call score of the fitted dose curve at least 0.9, where 1 is the maximum). A digest of the protocol:
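Transient transfection of HepG2 with multi-reporter constructs, then 24 h chemical treatment. Total RNA isolated, reverse-transcribed, PCR-amplified, fluorescently labelled and resolved by capillary electrophoresis; activity scored as mRNA induction versus DMSO.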

In assay [20] the target is human RAR-related Orphan Receptor beta (RORb), RORB (gene 6096) (UniProt Q92753). As to the kind of experiment: ATG_RORb_TRANS: Attagene TRANS-FACTORIAL HepG2 Assay for human RAR-related Orphan Receptor beta (RORb) (AID 2283010; active = hit-call score of the fitted dose curve at least 0.9, where 1 is the maximum). The procedure, abridged:
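Readout is reporter-gene mRNA induction, detected as fluorescence after RT-PCR and capillary electrophoresis, fitted for gain of signal against DMSO controls. Transiently transfected HepG2 liver cells carrying GAL4-UAS reporter constructs were treated for 24 hours.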

Sequence of human Peroxisome Proliferator-activated Receptor delta (PPARd), PPARD (gene 5467) (Q03181 whole entry, looked up): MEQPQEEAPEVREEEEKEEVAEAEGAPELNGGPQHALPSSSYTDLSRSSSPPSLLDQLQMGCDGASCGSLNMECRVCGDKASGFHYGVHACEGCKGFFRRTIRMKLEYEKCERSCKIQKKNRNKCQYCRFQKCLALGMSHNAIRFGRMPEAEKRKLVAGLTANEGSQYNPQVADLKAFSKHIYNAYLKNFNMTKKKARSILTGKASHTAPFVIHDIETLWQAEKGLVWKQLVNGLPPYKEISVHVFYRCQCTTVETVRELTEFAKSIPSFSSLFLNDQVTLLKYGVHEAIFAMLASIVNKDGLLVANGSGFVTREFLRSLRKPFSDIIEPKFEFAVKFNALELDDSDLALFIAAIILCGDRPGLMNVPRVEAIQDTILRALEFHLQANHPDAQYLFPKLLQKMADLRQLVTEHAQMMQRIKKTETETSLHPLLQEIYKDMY
Sequence of Myc proto-oncogene protein (Homo sapiens) (P01106 whole entry, looked up): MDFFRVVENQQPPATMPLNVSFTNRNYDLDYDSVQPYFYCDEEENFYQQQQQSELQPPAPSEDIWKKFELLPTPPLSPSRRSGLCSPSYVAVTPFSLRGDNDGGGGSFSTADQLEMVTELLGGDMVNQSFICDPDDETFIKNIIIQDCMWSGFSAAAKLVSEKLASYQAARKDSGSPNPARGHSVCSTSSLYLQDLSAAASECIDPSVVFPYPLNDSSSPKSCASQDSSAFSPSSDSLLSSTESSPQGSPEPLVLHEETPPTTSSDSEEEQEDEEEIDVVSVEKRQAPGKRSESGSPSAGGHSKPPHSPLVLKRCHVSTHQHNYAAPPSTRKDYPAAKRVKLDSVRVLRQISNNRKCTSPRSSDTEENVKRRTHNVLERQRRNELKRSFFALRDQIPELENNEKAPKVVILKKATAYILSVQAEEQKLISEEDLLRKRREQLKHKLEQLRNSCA
Sequence of Peroxisome proliferator-activated receptor gamma (Homo sapiens) (P37231 whole entry, looked up): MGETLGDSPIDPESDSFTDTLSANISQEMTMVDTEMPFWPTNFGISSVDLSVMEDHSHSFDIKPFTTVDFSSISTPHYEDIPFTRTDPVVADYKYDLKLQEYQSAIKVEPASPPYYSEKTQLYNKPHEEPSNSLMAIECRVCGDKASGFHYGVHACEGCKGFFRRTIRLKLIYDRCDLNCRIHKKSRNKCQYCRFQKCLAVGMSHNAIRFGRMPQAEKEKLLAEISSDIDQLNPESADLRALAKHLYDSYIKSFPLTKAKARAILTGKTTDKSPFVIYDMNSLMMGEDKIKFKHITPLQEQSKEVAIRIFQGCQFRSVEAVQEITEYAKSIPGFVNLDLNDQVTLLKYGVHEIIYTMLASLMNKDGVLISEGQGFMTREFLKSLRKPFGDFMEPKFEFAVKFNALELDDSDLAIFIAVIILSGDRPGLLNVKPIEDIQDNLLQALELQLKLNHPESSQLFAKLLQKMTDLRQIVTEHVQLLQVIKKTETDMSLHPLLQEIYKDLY
Sequence of human Retinoic Acid Receptor gamma (RARg), RARG (gene 5916) (P13631 whole entry, looked up): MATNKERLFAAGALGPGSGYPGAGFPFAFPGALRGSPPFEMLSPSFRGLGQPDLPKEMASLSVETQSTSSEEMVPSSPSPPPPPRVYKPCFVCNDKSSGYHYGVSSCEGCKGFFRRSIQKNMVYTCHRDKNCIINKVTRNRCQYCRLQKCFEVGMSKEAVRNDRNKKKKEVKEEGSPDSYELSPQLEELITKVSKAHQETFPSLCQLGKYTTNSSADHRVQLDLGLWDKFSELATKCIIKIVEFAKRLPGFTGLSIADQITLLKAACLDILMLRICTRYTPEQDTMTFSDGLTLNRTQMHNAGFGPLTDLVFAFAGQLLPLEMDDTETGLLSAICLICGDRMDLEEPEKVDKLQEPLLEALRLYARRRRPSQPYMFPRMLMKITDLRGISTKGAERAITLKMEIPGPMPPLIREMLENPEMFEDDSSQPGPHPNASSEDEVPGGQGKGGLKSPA
Sequence of human RAR-related Orphan Receptor beta (RORb), RORB (gene 6096) (Q92753 whole entry, looked up, the tested form may be a part): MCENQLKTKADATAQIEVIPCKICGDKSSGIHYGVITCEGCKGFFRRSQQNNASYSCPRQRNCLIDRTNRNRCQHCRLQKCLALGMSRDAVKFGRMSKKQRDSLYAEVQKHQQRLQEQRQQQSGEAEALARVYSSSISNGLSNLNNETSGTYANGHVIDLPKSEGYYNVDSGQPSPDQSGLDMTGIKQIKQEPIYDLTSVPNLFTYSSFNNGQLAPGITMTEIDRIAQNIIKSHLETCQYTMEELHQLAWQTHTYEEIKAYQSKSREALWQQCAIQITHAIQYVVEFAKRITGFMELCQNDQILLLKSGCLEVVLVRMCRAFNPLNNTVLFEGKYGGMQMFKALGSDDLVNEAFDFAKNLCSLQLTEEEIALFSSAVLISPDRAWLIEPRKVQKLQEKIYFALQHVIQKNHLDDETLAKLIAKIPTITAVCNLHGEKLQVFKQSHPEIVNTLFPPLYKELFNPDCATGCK
Sequence of Nuclear receptor subfamily 1 group I member 2 (Homo sapiens) (O75469 whole entry, looked up, the tested form may be a part): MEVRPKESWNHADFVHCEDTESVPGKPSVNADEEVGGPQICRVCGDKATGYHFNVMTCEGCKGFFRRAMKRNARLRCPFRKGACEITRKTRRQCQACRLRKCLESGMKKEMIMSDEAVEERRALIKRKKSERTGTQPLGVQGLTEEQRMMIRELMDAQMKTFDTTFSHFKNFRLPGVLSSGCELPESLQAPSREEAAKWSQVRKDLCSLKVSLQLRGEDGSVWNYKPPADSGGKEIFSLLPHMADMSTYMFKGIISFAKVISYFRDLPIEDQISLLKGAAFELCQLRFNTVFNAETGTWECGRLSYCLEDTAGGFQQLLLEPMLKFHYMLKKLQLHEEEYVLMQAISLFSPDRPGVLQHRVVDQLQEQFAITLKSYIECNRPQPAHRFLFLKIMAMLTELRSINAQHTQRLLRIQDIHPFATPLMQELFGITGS
Sequence of human Peroxisome Proliferator-activated Receptor alpha (PPARa), PPARA (gene 5465) (Q07869 whole entry, looked up, the tested form may be a part): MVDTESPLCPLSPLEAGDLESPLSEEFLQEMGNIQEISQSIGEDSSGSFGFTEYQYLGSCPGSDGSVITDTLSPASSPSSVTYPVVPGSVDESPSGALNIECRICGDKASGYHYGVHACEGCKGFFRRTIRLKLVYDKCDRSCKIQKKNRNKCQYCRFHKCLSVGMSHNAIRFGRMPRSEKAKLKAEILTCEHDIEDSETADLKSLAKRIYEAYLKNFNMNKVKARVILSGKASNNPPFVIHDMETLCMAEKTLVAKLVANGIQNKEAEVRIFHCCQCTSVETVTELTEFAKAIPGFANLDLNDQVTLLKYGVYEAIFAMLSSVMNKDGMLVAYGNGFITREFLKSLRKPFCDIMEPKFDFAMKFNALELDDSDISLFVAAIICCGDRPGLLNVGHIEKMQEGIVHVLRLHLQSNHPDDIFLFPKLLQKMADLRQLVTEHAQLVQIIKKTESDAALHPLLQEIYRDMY
Sequence of human Retinoic Acid Receptor beta (RARb), RARB (gene 5915) (P10826 whole entry, looked up, the tested form may be a part): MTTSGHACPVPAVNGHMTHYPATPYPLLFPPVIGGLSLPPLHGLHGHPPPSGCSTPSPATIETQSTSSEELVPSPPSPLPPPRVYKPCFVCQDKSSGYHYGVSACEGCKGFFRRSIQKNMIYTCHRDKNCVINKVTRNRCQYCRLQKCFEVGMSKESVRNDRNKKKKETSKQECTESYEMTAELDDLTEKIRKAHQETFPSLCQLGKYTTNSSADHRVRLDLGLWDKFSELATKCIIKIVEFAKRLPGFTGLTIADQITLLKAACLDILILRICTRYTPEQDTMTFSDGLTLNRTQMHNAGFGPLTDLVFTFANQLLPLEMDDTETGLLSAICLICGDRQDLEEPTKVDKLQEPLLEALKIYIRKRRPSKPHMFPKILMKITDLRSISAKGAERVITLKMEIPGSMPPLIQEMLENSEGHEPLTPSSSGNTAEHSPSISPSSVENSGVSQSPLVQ
Sequence of Cellular tumor antigen p53 (Homo sapiens) (P04637 whole entry, looked up): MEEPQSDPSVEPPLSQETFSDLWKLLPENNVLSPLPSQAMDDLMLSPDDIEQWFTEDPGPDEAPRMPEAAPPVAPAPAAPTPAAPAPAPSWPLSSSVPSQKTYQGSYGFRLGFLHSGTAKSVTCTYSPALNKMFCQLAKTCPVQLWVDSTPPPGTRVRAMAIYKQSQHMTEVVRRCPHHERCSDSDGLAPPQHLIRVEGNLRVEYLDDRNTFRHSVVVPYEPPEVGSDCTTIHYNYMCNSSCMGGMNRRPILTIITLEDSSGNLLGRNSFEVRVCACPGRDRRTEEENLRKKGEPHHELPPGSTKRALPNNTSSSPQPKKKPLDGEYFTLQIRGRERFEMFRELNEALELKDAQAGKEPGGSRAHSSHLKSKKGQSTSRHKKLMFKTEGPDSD
Sequence of Retinoic acid receptor alpha (Homo sapiens) (P10276 whole entry, looked up, the tested form may be a part): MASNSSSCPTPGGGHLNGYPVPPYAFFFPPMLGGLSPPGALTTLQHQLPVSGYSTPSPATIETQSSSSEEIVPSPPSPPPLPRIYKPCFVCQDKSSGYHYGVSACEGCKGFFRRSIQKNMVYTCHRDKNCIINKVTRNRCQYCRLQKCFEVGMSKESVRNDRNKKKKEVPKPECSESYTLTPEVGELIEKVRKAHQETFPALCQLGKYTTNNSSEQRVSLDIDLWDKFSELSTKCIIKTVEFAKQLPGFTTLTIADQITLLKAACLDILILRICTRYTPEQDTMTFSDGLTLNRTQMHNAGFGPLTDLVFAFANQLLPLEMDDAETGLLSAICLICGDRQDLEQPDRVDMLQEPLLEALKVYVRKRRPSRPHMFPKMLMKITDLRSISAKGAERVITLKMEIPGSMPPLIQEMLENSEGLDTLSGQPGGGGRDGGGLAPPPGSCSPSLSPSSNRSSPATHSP

As for `C=C(C)C(=O)OCCOCCOCCOCCOC(=O)C(=C)C`, the molecule was classed as inactive in assay [1], in assay [2], in [4], in [5], in assay [6] and in [7]. Further, the outcome in [8], in assay [9], in [10], in assay [11], in [12] and in assay [13] was inactive. The outcome in assay [14] was inactive. In addition, the AC50 in assay [3] was 69.7 µM (active).

For `CCNCCO`, the molecule was called inactive in assay [1], in [2], in assay [15], in assay [3], in assay [16] and in [17].

As to `Cc1occc(=O)c1OC(=O)C(C)C`, the result in [1], in assay [2], in [3], in assay [4], in assay [5] and in assay [10] was inactive. The call in [11] was inactive.

Take `CC(C)NCC(O)COc1ccc(CC(N)=O)cc1` (stereo not drawn): the result in [1], in assay [2], in [4], in assay [5], in assay [10] and in [17] was inactive. Further, the outcome in assay [14] was inactive. Further, the AC50 in assay [3] is 61.5 µM (active).

As to `O=[N+]([O-])c1ccc(O)cc1C(F)(F)F`, the AC50 in assay [1] is 69.4 µM (active); in assay [3] it was 52.8 µM (active); in assay [4] it was 55.2 µM (active); in [17] it was 38.7 µM (active). Moreover, the call in [2], in [5], in [10], in [11], in assay [16] and in assay [18] was inactive. For the same molecule, the molecule was classed as inactive in [14], in assay [19] and in assay [20].

`Nc1ccc(N)c2c1C(=O)c1ccccc1C2=O`: the result in [1], in [2], in assay [5], in assay [10], in assay [11] and in assay [16] was inactive. Also, the call in [14], in assay [19] and in assay [20] was inactive. The AC50 is 5.63 µM (active) in assay [3], 3.47 µM (active) in [4] and 11.3 µM (active) in [17].

As for `CCCC(C)C(O)CC` (stereo not drawn), the result in [1], in [2], in [3], in assay [4], in assay [5] and in assay [10] was inactive. Further, the molecule was classed as inactive in assay [16], in assay [18], in [17], in assay [14] and in assay [19].

Regarding `Nc1ccc(NCCO)c([N+](=O)[O-])c1`, the molecule was classed as inactive in assay [1], in assay [2], in assay [4], in [5], in [10] and in assay [11]. For the same molecule, the molecule was classed as inactive in [17], in assay [14] and in assay [19]. Further, in [3], the AC50 is 24.1 µM (active).

Regarding `Cc1ncc([N+](=O)[O-])n1CCO`, the result in assay [1], in assay [2], in assay [3], in [4], in assay [5] and in [10] was inactive. Besides, the molecule was classed as inactive in assay [11], in assay [16], in assay [14] and in assay [20].

For the molecule `CCCCCC(=O)CC`, the call in assay [1], in assay [2], in assay [3], in assay [4], in assay [5] and in [10] was inactive. The result in assay [11] and in assay [17] was inactive.

`CCCCCCC(C)Nc1ccc(Nc2ccccc2)cc1` (stereo not drawn): the outcome in assay [1], in assay [2], in assay [15] and in assay [11] was inactive. Moreover, the AC50 in [3] was 24.1 µM (active); in assay [17], 11.7 µM (active); in assay [14] it was 1.53 µM (active).

On to `CC/C=C\CCOC(=O)CC`, for which the call in assay [1], in [2], in assay [3], in [4], in assay [5] and in assay [10] was inactive. Moreover, in [14], the outcome was inactive.
